Compounds with a hit are over-represented: about 4.7% of the library has one in this group of screens.
TRHR PAM: TRH receptor (human) allosteric enhancement. P34981. TRHR cells, fluo-8 calcium fluorescence, EC20 TRH enhancement. enhancement, % at 2 µM. 0.66% of 360,000 active. AID 493056; in the data active means enhancement above about 30%
Target sequence (P34981 whole entry, looked up): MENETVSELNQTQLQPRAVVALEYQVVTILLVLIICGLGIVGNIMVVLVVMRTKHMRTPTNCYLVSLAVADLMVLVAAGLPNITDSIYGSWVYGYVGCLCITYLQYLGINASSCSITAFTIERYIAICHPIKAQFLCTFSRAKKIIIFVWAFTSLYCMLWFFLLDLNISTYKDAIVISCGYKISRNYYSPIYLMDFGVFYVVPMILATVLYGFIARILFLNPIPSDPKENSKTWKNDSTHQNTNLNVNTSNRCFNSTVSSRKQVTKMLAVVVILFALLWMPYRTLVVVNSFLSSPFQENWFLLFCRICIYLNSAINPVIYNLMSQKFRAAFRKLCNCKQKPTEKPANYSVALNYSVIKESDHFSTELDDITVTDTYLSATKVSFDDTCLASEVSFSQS
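TRHR-expressing cells loaded with fluo-8 calcium dye were read kinetically (ex 480/em 530) during compound addition, then stimulated with an EC20 of TRH (10 nM final). Enhancement of the Gq-mediated intracellular calcium response was scored.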
D1 ag: agonists of human D1 dopamine receptor | P21728 | HEK293 T-REx D1 cells, calcium flux, agonist mode | activation, % at 2 µM | 1% of 360,000 active | AID 504660
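Inducible HEK293 T-REx D1 cells, force-coupled to calcium signalling, were plated at 4000 cells/well with tetracycline and held overnight at 30 C. After no-wash calcium dye loading, compound-evoked calcium rise over 180 s flagged agonists.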
D1 antagonist: human D1 dopamine receptor antagonism. P21728. HEK293 TREx D1 cells, calcium flux, dopamine EC80; hits give low values. activity change, negative = inhibition, % at 10 µM. 3.2% of 360,000 active; in the data active means activity change below about -30%
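Using tetracycline-induced force-coupled D1 Hek293 cells and a calcium dye, signals were followed for 180 s after compound, then for 180 s after EC80 dopamine, to detect inhibitors.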
D1 PAM: enhances dopamine response at the human D1 receptor | potentiation, % at 10 µM | 0.036% of 360,000 active | P21728 | AID 504651 | HEK293 TREx D1 cells, calcium flux, dopamine EC20 potentiation; in the data active means potentiation above about 30%
TRHR ag: TRH receptor (human) agonism; TRHR cells, calcium flux fluo-8, FDSS agonist mode; activation, % at 2 µM; 0.18% of 360,000 active; AID 493084
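Fluo-8-loaded TRHR cells; 10 s baseline, compound added, kinetic Ca2+ fluorescence read 1/s, agonist mode.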
A number is an active result; i = inactive; nt = no result given. Unless noted, no stated cut-off is given here; in the data, active means activation above about 30%; inactive means the rest.

SMILES	TRHR PAM	D1 ag	D1 antagonist	D1 PAM	TRHR ag
CNC(=O)c1cc(OCC(F)(F)F)ccc1OCC(F)(F)F	i	i	nt	i	i
CCOc1cc(/C=C2/SC(=S)N(Cc3ccccc3)C2=O)ccc1O	i	i	i	i	i
COc1cccc(-c2csc(N3CCN(C(=S)Nc4ccccc4Cl)CC3)n2)c1	i	i	i	i	i
COc1cccc(NC(=O)c2nn(-c3ccc(C)cc3)c(=O)n(C)c2=O)c1	i	i	i	i	i
COc1ccc(-n2c(SCC(=O)Nc3ccc(C)cc3)nc(O)c(Cc3ccccc3)c2=O)cc1	i	i	-51	i	i
Cc1ccc(C(=O)NCC(=O)NCC(=O)OCC(=O)c2ccc(F)cc2)cc1	i	i	-52	i	i
COc1ccc(N/C=C(\C#N)S(=O)(=O)c2ccc(Cl)cc2)c(OC)c1	i	i	i	i	i
C=CCN(c1ccccc1)S(=O)(=O)c1cccc(C(=O)OCC(=O)NCCOC)c1	i	i	i	i	i
Cc1ccccc1CN1c2ccccc2-c2nc(SCC(N)=O)ncc2S1(=O)=O	i	i	i	i	i
CC1CC(C)CN(CCCNC(=O)c2nn(C)c3c2CS(=O)(=O)c2ccccc2-3)C1 (configuration not stated)	i	i	-42	i	i
COc1ccc(Cn2c(CO)cnc2SCc2cccc(C)c2)cc1	i	i	i	i	i
C=CCn1c(SCc2cc(=O)n3cc(C)ccc3n2)nnc1-c1cccc(C)c1	i	i	i	i	i
O=C(Cc1csc(Nc2nc(=S)[nH]c3ccccc23)n1)NCCCN1CCN(c2ccccc2F)CC1	i	i	-86	i	i
N#CCCN(Cc1cccnc1)S(=O)(=O)c1ccc(S(=O)(=O)NC2CCCCC2)cc1	i	i	i	i	i
CC1(OC(=O)C2CCCC2)C(=O)C=C2C=C(c3ccsc3)N(CC3CC3)C=C2C1=O (configuration not stated)	i	i	-33	i	i
CC(C)NC(=O)CCC(=O)N1Cc2ccccc2Oc2ncccc21	i	i	i	i	i
CC(C)Oc1ccc(CNC(=O)CCn2c(=O)c3cccn3c3ccc(F)cc32)cc1	i	i	i	i	i
Cc1nnc(NC(=O)C2CC(=O)N(c3ccc4c(c3)OCCO4)C2)s1 (configuration not stated)	35	i	i	i	i
Cc1ccc(C)c(NC(=O)CSc2nnc(CCCCCNC(=O)OC(C)(C)C)o2)c1	i	36	i	i	i
COc1cc(CNCCc2ccccc2)cc(Cl)c1OCc1ccccc1	i	40	i	i	i
CN(C)CCN(C(=O)c1ccc(S(=O)(=O)N2CCc3ccccc32)cc1)c1nc2ccc(F)cc2s1	i	i	-36	i	i
CCOC(=O)c1sc(NC(=O)Nc2ccccc2)cc1C	i	i	-42	i	i
CNC(=O)c1c(NC(=O)c2ccc(S(=O)(=O)N3CC(C)OC(C)C3)cc2)sc2c1CCN(C(C)C)C2 (configuration not stated)	i	i	i	i	i
O=C(CCCCn1c(=O)c2ccccc2n(CC(=O)Nc2ccc(F)cc2F)c1=O)NCCc1ccccc1	i	i	-38	i	i
CCc1ccc2oc(=O)cc(CN3CCN(CCO)CC3)c2c1	i	i	-50	i	i
SMILES	TRHR PAM	D1 ag	D1 antagonist	D1 PAM	TRHR ag
CCc1sc(C(=O)NCCc2ccc(S(N)(=O)=O)cc2)cc1Br	i	i	-30.3	i	i
CCn1c(=O)cc(N2CCC3(CC2)OCCO3)[nH]c1=O	i	i	-60	i	i
CCCCN(CC)CCNc1c(NC2CCN(C(=O)OCC)CC2)c(=O)c1=O	i	i	-63	nt	i
Cc1ccc2nc(SC(Cc3cc(Cl)ccc3Cl)C(=O)O)[nH]c2c1 (configuration not stated)	i	i	i	i	i
COc1ccc(CN2CC(C(=O)NCCc3ccccc3)CC2=O)cc1 (configuration not stated)	i	i	i	i	i
CCOc1ccc(CCNC(=O)c2ccc3c(c2)N(Cc2ccccc2)C(=O)c2ccccc2S3=O)cc1OCC (configuration not stated)	i	i	i	i	i
CC(=C/c1ccccc1)/C=N/n1c(C)n[nH]c1=S	32	i	i	i	i
CN1CCN(S(=O)(=O)c2ccc(N(C)Cc3ccc(OC(F)F)cc3)c([N+](=O)[O-])c2)CC1	i	i	-39.2	i	i
